The source made the active and inactive calls.

Experiment [1] in a line: binders of probe aFSTL3 on microarray, primary screen, stem cell growth factor project, biochemical, small-molecule microarray, fluorescence 635/667 (AID 1064).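 Note: measures binding of the biotinylated anti-FSTL3 antibody to printed compounds.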 To be noted: higher = more signal.
The nature of experiment [2]: binders from COS7 lysate, DM2A8 probe, primary screen, torsin A project, cell lysate, small-molecule microarray, fluorescence 635/667 (AID 1065). To be noted: higher = more signal, COS7 lysate expressing mutant human TOR1A.
Experiment [3] can be described thus: binders of probe aFGF2 on microarray, primary screen, stem cell growth factor project, biochemical, small-molecule microarray, fluorescence 635/667 (AID 1067).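 Note: measures binding of biotinylated aFGF2 protein to printed compounds on slides; z-score merges feature fluorescence and signal-to-noise across triplicate slides.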 To be noted: higher = more signal.
A short description of experiment [4]: binders of probe aFGF10 on microarray, primary screen, stem cell growth factor project, biochemical, small-molecule microarray, fluorescence 635/667 (AID 1071).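 Note: score merges 667 nm spot intensity and signal to noise from triplicate slides.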 To be noted: higher = more signal.
The target in experiment [5] is Neurogenic locus notch homolog protein 2 (Homo sapiens) (UniProt Q04721). Description: Notch2 binders on small-molecule microarrays, primary screen, biochemical, small-molecule microarray, 635 nm fluorescence, stem cell growth factors (AID 1073). To be noted: Notch2 binding, higher = more signal.
Neurogenic locus notch homolog protein 2 (Homo sapiens), sequence (Q04721 whole entry, looked up, canonical isoform): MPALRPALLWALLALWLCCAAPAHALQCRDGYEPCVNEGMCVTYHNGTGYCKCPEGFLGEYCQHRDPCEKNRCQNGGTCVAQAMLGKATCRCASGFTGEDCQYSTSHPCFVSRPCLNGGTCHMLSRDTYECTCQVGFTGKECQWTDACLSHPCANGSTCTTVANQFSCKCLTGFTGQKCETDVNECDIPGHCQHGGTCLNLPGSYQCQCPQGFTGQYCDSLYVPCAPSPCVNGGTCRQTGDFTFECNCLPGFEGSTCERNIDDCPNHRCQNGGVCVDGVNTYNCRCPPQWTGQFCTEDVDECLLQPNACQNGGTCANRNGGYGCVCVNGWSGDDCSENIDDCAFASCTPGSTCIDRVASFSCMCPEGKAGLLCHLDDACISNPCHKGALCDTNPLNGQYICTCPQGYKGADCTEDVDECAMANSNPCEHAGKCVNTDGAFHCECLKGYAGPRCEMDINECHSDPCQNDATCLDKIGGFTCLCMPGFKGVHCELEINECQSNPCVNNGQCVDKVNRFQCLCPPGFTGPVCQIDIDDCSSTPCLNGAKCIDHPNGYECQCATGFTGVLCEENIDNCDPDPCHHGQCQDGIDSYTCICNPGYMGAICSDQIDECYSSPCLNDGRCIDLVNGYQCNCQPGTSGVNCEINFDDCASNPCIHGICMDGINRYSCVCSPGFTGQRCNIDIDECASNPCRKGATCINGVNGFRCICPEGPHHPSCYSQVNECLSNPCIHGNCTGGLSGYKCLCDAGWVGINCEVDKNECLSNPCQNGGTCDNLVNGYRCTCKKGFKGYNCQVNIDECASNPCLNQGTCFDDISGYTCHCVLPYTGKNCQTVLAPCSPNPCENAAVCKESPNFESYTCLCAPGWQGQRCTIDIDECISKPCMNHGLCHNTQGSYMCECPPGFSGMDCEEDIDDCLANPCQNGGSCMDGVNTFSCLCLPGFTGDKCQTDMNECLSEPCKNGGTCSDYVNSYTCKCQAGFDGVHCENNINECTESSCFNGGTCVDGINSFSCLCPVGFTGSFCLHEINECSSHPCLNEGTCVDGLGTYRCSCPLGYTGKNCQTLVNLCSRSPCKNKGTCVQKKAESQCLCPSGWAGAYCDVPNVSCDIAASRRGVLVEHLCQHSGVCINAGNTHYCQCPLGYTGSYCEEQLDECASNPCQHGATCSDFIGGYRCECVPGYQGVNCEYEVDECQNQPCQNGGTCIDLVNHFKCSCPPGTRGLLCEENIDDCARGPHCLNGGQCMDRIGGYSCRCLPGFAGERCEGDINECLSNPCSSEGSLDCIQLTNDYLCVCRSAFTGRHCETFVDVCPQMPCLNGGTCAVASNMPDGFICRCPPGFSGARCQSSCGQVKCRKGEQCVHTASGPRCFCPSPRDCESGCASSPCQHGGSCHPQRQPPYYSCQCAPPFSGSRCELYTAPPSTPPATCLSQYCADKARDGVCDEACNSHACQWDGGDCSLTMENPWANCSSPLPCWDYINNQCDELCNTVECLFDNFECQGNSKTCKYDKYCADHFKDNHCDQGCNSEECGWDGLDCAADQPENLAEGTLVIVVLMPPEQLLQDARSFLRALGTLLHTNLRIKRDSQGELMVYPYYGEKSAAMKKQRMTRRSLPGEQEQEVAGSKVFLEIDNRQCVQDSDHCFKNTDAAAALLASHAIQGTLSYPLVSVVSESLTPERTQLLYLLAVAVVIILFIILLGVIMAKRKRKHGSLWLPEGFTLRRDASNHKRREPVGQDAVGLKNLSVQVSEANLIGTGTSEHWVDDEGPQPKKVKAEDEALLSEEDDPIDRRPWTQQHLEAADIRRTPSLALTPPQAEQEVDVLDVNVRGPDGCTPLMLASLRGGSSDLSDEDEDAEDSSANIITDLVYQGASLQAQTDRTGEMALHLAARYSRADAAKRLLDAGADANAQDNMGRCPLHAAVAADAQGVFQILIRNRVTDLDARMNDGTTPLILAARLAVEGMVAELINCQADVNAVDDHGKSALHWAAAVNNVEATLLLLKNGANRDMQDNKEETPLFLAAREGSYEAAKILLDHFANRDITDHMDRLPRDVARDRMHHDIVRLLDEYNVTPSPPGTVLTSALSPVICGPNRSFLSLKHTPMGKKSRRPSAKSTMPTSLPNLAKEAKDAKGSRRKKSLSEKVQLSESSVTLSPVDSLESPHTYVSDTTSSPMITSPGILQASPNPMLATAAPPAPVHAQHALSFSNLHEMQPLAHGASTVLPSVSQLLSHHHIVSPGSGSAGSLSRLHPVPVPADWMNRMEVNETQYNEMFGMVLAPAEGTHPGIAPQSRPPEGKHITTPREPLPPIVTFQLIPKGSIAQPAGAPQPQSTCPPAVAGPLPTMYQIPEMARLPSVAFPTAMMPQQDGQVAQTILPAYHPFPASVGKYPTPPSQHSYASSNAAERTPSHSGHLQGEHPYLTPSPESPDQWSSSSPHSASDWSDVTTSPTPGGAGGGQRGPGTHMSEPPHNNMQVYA
Experiment [6] addresses Pro-neuregulin-1, membrane-bound isoform (Homo sapiens) (UniProt Q02297). Description: NRG1 binders on small-molecule microarrays, primary screen, psychiatric disease protein project, biochemical, small-molecule microarray, fluorescence 635/667 (AID 1075).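 Note: score combines 667 nm spot fluorescence with signal to noise.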 To be noted: NRG1 binding, 635 nm fluorescence, higher = more signal.
In experiment [7] the test system is Neuregulin-1 EGF-like domain. Description: binders of neuregulin-1 EGF-like domain, primary screen, biochemical, small-molecule microarray, 635 nm fluorescence (AID 1081).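 Note: binding of the protein to compounds printed on small-molecule microarray slides.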 To be noted: small-molecule microarray binding, higher = more signal.
A short description of experiment [8]: FRG1 promoter luciferase signal modulators, primary screen, FRG1 inhibition for FSHD, cell-based, C2C12 myotubes, firefly/Renilla luciferase, luminescence (AID 1084). To be noted: higher = more signal, called active from +8 up or from −8 down.
Experiment [9] in a line: binders of probe aFST on microarray, primary screen, stem cell growth factor project, biochemical, small-molecule microarray, fluorescence 635/667 (AID 1086).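 Note: score merges 667 nm fluorescence with signal-to-noise of each printed compound spot.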 To be noted: higher = more signal.
Experiment [10] in a line: binders of probe aHhip on microarray, primary screen, stem cell growth factor project, biochemical, small-molecule microarray, fluorescence 635/667 (AID 1087).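 Note: score merges spot fluorescence at 667nm with spot signal to noise ratio.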 To be noted: higher = more signal.

Pro-neuregulin-1, membrane-bound isoform (Homo sapiens), sequence (Q02297 whole entry, looked up, the tested form may be a part, canonical isoform): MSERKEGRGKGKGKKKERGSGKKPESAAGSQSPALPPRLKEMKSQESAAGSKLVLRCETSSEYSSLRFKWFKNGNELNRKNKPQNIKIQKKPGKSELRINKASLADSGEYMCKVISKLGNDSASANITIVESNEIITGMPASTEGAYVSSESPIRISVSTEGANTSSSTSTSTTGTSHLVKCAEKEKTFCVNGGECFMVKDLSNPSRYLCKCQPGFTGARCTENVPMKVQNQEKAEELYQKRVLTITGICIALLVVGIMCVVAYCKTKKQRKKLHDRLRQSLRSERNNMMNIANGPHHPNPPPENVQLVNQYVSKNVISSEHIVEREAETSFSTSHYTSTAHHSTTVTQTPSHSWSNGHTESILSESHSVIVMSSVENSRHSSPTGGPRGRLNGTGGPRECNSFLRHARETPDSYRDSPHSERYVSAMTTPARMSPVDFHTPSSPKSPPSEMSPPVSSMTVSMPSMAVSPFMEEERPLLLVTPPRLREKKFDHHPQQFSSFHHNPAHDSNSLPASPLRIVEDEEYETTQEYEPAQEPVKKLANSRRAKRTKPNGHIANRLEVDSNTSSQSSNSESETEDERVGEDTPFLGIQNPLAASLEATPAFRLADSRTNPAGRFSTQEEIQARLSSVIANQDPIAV

Consider `C=CCC(OC(C)=O)[C@@H]1[C@@H](N(Cc2ccc(-c3cccc(C(F)(F)F)c3)o2)C(=O)c2ccc(-c3ccccc3)cc2)c2cc(OCCCO)ccc2N1C(=O)Cc1ccc2ccccc2c1` (stereo not given in full), for which the composite z-score was -0.414 in [1]; -0.732 in [2]; -0.0454 in experiment [3]; -0.342 in experiment [4]; -0.753 in experiment [5]; -0.337 in [6]. In addition, the composite z-score in experiment [7] is -0.0291; in experiment [9], 1.09; in experiment [10] it was 0.0156. The z-score in [8] was -0.0069 (inactive).
In the case of `COC(=O)[C@@]1(Cc2ccc(F)cc2)[C@H]2c3cc(C(=O)N4CCCC4)n(Cc4ccc(C)c(F)c4F)c3C[C@H]2CN1C(=O)c1ccccc1`, the composite z-score in [1] was 0.573; in [2], -0.0621; in experiment [3] it was -0.0887; in [4], -0.227; in experiment [5], 1.11; in [6], 1.29. Besides, the composite z-score in [7] was 1.35; in experiment [9] it was 0.409; in experiment [10] it was -0.0618. Further, the z-score in [8] is 2.59 (inactive).
`CCCCN1CC=CC23O[C@@H]4/C=C\CCC(C)OC(=O)C4[C@H]2C(=O)N(CCCO)[C@@H]3C1=O` (stereo not given in full): the composite z-score is 0.35 in [1]; -0.913 in experiment [2]; -0.195 in [3]; -0.317 in experiment [4]; -0.962 in experiment [5]; 1.93 in [6]. Moreover, the composite z-score in experiment [7] is 1.1; in [9] it was -0.663; in experiment [10] it was -0.306. Moreover, in [8], the z-score was -0.313 (inactive).
For the compound `C#CCN(Cc1ccccc1Br)[C@H](/C=C/c1ccccc1)[C@@H](O)Cc1ccccc1`, the composite z-score in experiment [1] was 1.6; in [2], -0.145; in [3] it was -0.164; in [4], -0.738; in experiment [5] it was -1.09; in [6], -0.316. In addition, the figures for the composite z-score in [7], in experiment [9] and in [10] were -0.289, -0.722 and 0.0373, respectively. Further, the z-score in experiment [8] was -2.05 (inactive).
Regarding `COc1ccc([C@H]2OC[C@@H]3C[C@H](Cc4ccccc4)C(=O)N32)cc1`, the composite z-score in experiment [1] was -0.458; in [2], 0.7; in experiment [3], -0.0376; in [4], 0.219; in [5], 0.423; in experiment [6], -0.465. The figures for the composite z-score in experiment [7], in experiment [9] and in experiment [10] were 0.684, 0.277 and 0.107, respectively. In [8], the z-score was 0.18 (inactive).
`NC(=O)[C@@]1(Cc2ccccc2)COC(c2ccc(OCCCO)cc2)=N1`: the composite z-score is 0.634 in experiment [1]; 0.758 in experiment [2]; -0.0594 in experiment [3]; -0.281 in [4]; 0.29 in experiment [5]; 1.37 in experiment [6]. For the same compound, the values for the composite z-score in experiment [7], in experiment [9] and in [10] were 1.16, 0.252 and -0.0684, respectively. In addition, the z-score in experiment [8] was 1.47 (inactive).
Turning to `O=C(O)[C@@H]1[C@@H]2C(=O)N(c3ccccc3)C(=O)[C@@H]2C[C@@H]1Sc1ccccc1`, the composite z-score was 0.305 in [1]; -0.534 in experiment [2]; -0.0833 in experiment [3]; 0.105 in experiment [4]; -0.0593 in [5]; -0.141 in experiment [6]. Further, the composite z-score was 0.695 in [7], -0.377 in experiment [9] and 0.0505 in experiment [10]. The z-score in experiment [8] was 1.06 (inactive).
For the compound `CCCCN1CC=CC23O[C@@H]4/C=C\CCCOC(=O)C4[C@H]2C(=O)N(CCO)[C@@H]3C1=O` (stereo not given in full), the composite z-score in experiment [1] is 0.33; in [2], -1.37; in [3], -0.19; in experiment [4] it was -0.615; in experiment [5], -0.913; in [6] it was 0.441. Further, the values for the composite z-score in [7], in experiment [9] and in [10] were 1.61, -1 and -0.271, respectively. In addition, the z-score in experiment [8] was -0.0657 (inactive).
As to `CCCCC=C[C@@H](NC(=O)OCc1ccccc1Cl)c1ccccc1`, the composite z-score in [1] amounted to 0.983; in experiment [2], 0.199; in [3], 0.583; in experiment [4], 0.711; in experiment [5], 1.59; in experiment [6] it was 1.51. Moreover, the composite z-score in experiment [7] stood at 1.19; in experiment [9], 2.81; in experiment [10] it was 0.996. The z-score in [8] is 1.31 (inactive).
`COc1ccc([Si](C)(C)[C@@H]2[C@@H](CC(=O)N3CCC[C@H]3CO)O[C@]3(C(=O)N(Cc4cccc(N5C(=O)COc6ccccc65)c4)c4ccccc43)[C@H]2C)cc1`: the composite z-score in experiment [1] was -0.222; in experiment [2] it was 0.203; in experiment [3], -0.112; in experiment [4], 0.428; in experiment [5], -0.173; in experiment [6] it was 1.35. For the same compound, the composite z-score was 1.12 in experiment [7], 0.824 in experiment [9] and 0.103 in experiment [10]. The z-score in experiment [8] was -0.234 (inactive).
On to `CCCC[C@@H]1C[C@H]1[C@@H](NC(=O)c1cccs1)c1ccccc1C(F)(F)F`, for which the composite z-score in experiment [1] was found to be 0.015; in [2], 0.871; in experiment [3], 0.326; in experiment [4] it was 0.256; in [5], 0.803; in experiment [6], 1.8. The figures for the composite z-score in [7], in experiment [9] and in experiment [10] were 1.1, -0.517 and -0.115, respectively. The z-score in experiment [8] was -0.0362 (inactive).
Regarding `CN(C)C(=O)[C@@]1(Cc2ccccc2CN=[N+]=[N-])N=C(c2ccc(OCCCO)cc2)O[C@H]1c1ccccc1N=[N+]=[N-]`, the composite z-score in experiment [1] is 0.388; in experiment [2], 0.021; in experiment [3], 0.0362; in [4], 1.2; in [5] it was 1.55; in [6], 1.88. For the same compound, the composite z-score in experiment [7] is 1.25; in experiment [9], 1.44; in experiment [10], 0.0071. In addition, the z-score in experiment [8] is -1.34 (inactive).
For `C=C[C@@H](CO)N(Cc1ccc(OC)cc1)S(=O)(=O)c1ccc(Br)cc1`, the composite z-score in experiment [1] is -0.142; in experiment [2] it was 0.368; in experiment [3], -0.13; in experiment [4], 0.332; in experiment [5], -0.185; in experiment [6], 0.0749. The composite z-score in [7] was 0.996; in experiment [9], -0.446; in experiment [10], -0.134. The z-score in [8] is -4.18 (inactive).
For `CCOC(=O)C1=CC[C@@H](c2ccccc2)N(S(=O)(=O)c2ccc(C)cc2)[C@H]1c1ccccc1`, the composite z-score in [1] is 0.322; in [2] it was 0.13; in experiment [3], -0.0073; in [4], 0.296; in experiment [5], 1.37; in [6] it was 0.334. For the same compound, the composite z-score in experiment [7] was 0.628; in experiment [9], 0.77; in experiment [10], -0.265. In experiment [8], the z-score is -2.4 (inactive).
Consider `C=C(/C(=C/C[C@H](OC(C)=O)c1ccc(CO)o1)c1cnc2ccccc2c1)C(C)C`, for which the composite z-score was -0.519 in [1]; 1.01 in [2]; 0.0122 in [3]; 1.01 in experiment [4]; 1.5 in experiment [5]; 1.68 in experiment [6]. In addition, the composite z-score in experiment [7] is 1.04; in [9], 0.846; in experiment [10], -0.0296. Moreover, the z-score in experiment [8] is 0.938 (inactive).
For `CS(=O)(=O)CCOC(=O)C1=CC(CCCO)=CC(c2ccc(CN3CCCC3)cc2)N(Cc2sc3ccccc3c2Cl)C=C1C(=O)OCCS(C)(=O)=O` (stereo not given), the composite z-score in experiment [1] is 0.0681; in [2], 2.14; in experiment [3], 0.198; in experiment [4], 1.3; in experiment [5] it was 1.62; in experiment [6], 2.16. The composite z-score in [7] came out at 1.22; in experiment [9] it was 0.888; in [10] it was 0.0053. Further, in [8], the z-score is 0.168 (inactive).

Source of the values: PubChem BioAssay.
